# Assay results as given in ChEMBL document CHEMBL3433997, “St. Jude Leishmania screening dataset” (2016).
# Target: Glucose transporter (Leishmania mexicana) (UniProt O61059)
# Assay: ST_JUDE_LEISH: Cytotoxicity at 2uM final concentration against transgenic Leishmania Mexicana promastigotes LmGT2 that are glucose transport deficient and complemented with the L. Mexicana glucose transporter 2. Activity is measured by DNA content using SYBR green in vitro
# Assay type: functional
row,SMILES,inhibition [%]
1,COc1cc(NC(=O)NC(CCN2CCC3(CCc4ccccc43)CC2)c2ccc(Cl)c(Cl)c2)cc(OC)c1OC (stereo not given),-3.62
2,Cn1cnc(CCNC(=O)c2cccc(-c3csc(-c4nc5ccccc5[nH]4)c3)c2)c1,-0.89
3,CC[C@H]1CN2CCc3c([nH]c4ccccc34)[C@@H]2C[C@@H]1CC1c2cc(OC)c(OC)cc2CCN1C (stereo not given in full),9.79
4,Cc1cc(OCCCN2CCC(NS(=O)(=O)c3cccc(Br)c3)C2)c2ccccc2n1 (stereo not given),1.56
5,CC(=O)Nc1nc(C(=O)Nc2cccc(-c3cccc(-c4nc5ccccc5[nH]4)c3)c2)cs1,6.57
6,N=C(N)NN=CC(=O)Nc1ccc(Cl)cc1,8.24
7,CN1CCN(c2nc(NCCNc3ccc([N+](=O)[O-])cc3)c3ccccc3n2)CC1,0.54
8,CCCCCCNCc1c(O)ccc2c(CNCCCCCC)c(O)ccc12,0.36
9,Cc1cccc2nc(-c3ccc(-c4ccc(CN5CCCC5CN)cc4)cc3)[nH]c12 (stereo not given),4.26
10,OC(c1ccccc1)C1CN(Cc2ccccc2)CCC1(O)c1ccccc1 (stereo not given),7
11,O=c1cc(NCCCNCc2cc3ccccc3s2)[nH]c2ccccc12,3.82
12,Cc1nc2nc(N)nc(N)c2c(C)c1Cc1ccc(C#N)cc1,-0.44
13,CCN(CC)CCN(Cc1ccc(-c2ccc(C(F)(F)F)cc2)cc1)C(=O)Cn1c(CCc2ccc(F)c(F)c2)cc(=O)c2ccccc21,8.28
14,Cc1cccc2nc(-c3cccc(-c4cccc(NC(=O)CN5CCN(C)CC5)c4)c3)[nH]c12,6.83
15,Cc1ccc(O)c(-c2cc(C(=O)Nc3ccc(S(=O)(=O)N4CCCCCC4)cc3)[nH]n2)c1,-0.85
16,O=C(Nc1ccc(F)c(Cl)c1)c1cc([N+](=O)[O-])cc2cn[nH]c12,-2.22
17,Clc1ccc2c(NCc3ccc4c(c3)OCO4)ccnc2c1,4.15
18,Nc1ccnc(N2CCC(CCOc3cc(C(F)(F)F)nc4c(C(F)(F)F)cccc34)CC2)c1,10.2
19,COc1ccc(Cn2c(N3CCN(S(=O)(=O)c4ccc(OC)cc4)CC3)nc3c2c(=O)n(CC2CC2)c(=O)n3CC2CC2)cc1,-1.39
20,O=C(Nc1ccc(Br)c(C(F)(F)F)c1)c1cccc([N+](=O)[O-])c1,-0.11

row,SMILES,inhibition [%]
1,CCOc1cc(NC(=O)Nc2ccnc3ccccc23)cc(OC)c1,7.94
2,Brc1ccc(C=NNc2nc3ccccc3[nH]2)cc1,2.59
3,O=C(Nc1cccc(CN2CCCN(Cc3ccc(O)cc3)CC2)c1)c1cccc(F)c1,9.62
4,COc1ccc(CNC(=O)NC2CCN(c3ccnc(Nc4ccc(OC)cc4)n3)C2)cc1 (stereo not given),1.82
5,Cc1sc2nc(CSc3ccccc3)nc(N3CCN(CC(=O)NC4CC4)CC3)c2c1C,-1.85
6,NC1=NC(c2ccccc2)(c2ccccn2)C(=O)N1CCCc1ccccc1 (stereo not given),1.77
7,COc1ccccc1CCC(C)(C)NC(=O)CC(CCc1ccccc1)Nc1ccc(C#N)c2ccccc12 (stereo not given),-3.34
8,c1cc(CN2CCC(CCN3CCCCC3)CC2)cc(-c2csc(-c3nc4ccccc4[nH]3)c2)c1,4.01
9,Oc1ccc2ccccc2c1C=NNc1nc(=Nc2ccccc2)[nH]c(=Nc2ccccc2)[nH]1,2.92
10,O=C(Nc1cccc(C(F)(F)F)c1)N1CCOC(CCN2CCC3(CCc4ccccc43)CC2)(c2ccc(Cl)c(Cl)c2)C1 (stereo not given),2.55
11,Cn1cncc1C(=O)Nc1cccc(-c2ccc(-c3nc4ccccc4[nH]3)s2)c1,4.94
12,COc1cc(OC)nc(C(Sc2ccc(NC(=O)c3cccs3)cc2)c2ccccc2)n1 (stereo not given),0.29
13,O=C(Nc1ccccc1O)c1ccc(Oc2cccc(C(=O)Nc3ccccc3O)c2)cc1,1.13
14,CCCCCCN1CCCN(Cc2ccc(C(=O)Nc3ccc(Cl)cc3)cc2)CC1,12.5
15,CC(C)CCN1CCCN(Cc2ccc(C(=O)Nc3ccc(F)c(F)c3)cc2)CC1,4.14
16,COc1ccc(CNCc2cccc(-c3cccc(-c4nc5cccc(C)c5[nH]4)c3)c2)cc1,7.72
17,O=C(OCc1ccccc1)N1CCc2c([nH]c3ccccc23)C1CCC(F)(F)F (stereo not given),0.12
18,CCOc1cc(C(C)C)ccc1N1CCN(CCCCNC(=O)c2ccc(NC(=O)c3ccc(Cl)cc3)cc2)CC1,2.86
19,Cc1ccc(NC(=O)c2ccc(Cl)c(Cl)c2)cc1-c1ccc(C(=O)Nc2ccncc2)cc1,-1.3
20,COc1cc2nc(N3CCC(C(N)=O)CC3)nc(NCc3ccccc3)c2cc1OC,0.48
